Source: PubChem
Rows were chosen to be rich in hits. Some 19% of all compounds tested hit in one or more screens of this group.
HT1080 IDH1KD tx: HT-1080 IDH1 knockdown cell toxicity (counter line); HT-1080 IDH1 knockdown viability, ATP luminescence, 48 h; Potency, µM (doses to about 46.1 µM), for the others: top-dose activity, negative = toxicity, usual class: cytotoxic; actives 2% (n = 360,000);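 also: potency is read from the fitted curve at half-maximal effect; 0% = DMSO wells and -100% = cell-free medium wells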
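Luminescent ATP read-out (CellTiter-Glo, 10 min at room temperature) after 48 h compound exposure at 37 °C gave viability of IDH1-knockdown HT-1080 cells. Activity was normalised to DMSO and cell-free wells, then fitted as concentration-response curves.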
TDP1 cell noCPT: qHTS for Inhibitors of human tyrosyl-DNA phosphodiesterase 1 (TDP1): qHTS in cells in absence of CPT; DT40 Tdp1-/- hTDP1 cells, no CPT, ATP luminescence, 48 h; Potency, µM (doses to about 46.2 µM), for inactives: at the highest dose activity change, negative = growth inhibition, most hits filed as inhibitors; actives 15% (n = 420,000); also: potency is read from the fitted curve at half-maximal effect; nearly all actives have a fitted effect of over 55% in size
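Luminescent ATP content (CellTiter-Glo) served as the growth readout. Knockout chicken DT40 cells expressing human TDP1 were exposed to compounds without camptothecin for a minimum 48 hr at 37 °C.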
TDP1 cell CPT: DT40-hTDP1 cell growth loss with CPT; chicken DT40 Tdp1-/-;hTDP1 cells + 20 nM CPT, ATP luminescence, 48 h; Potency, µM (doses to about 46.2 µM), without a hit: at the highest dose activity change, negative = growth inhibition, hits mostly inhibitors; actives 12% (n = 420,000); also: potency is read from the fitted curve at half-maximal effect; nearly all actives have a fitted effect of over 55% in size
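Chicken DT40 Tdp1-/- cells stably complemented with human TDP1 were seeded at 400 cells/well in medium containing 20 nM camptothecin, exposed to pin-transferred compounds, and grown at 37 °C for at least 48 hr. Viability was read as ATP luminescence.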
HT1080-NT tox: kills 2HG-producing HT-1080-NT fibrosarcoma cells. actives 1.6% (n = 360,000). Potency, µM (doses to about 46.1 µM), without a hit: at the highest dose activity, negative = less viability, actives largely listed as cytotoxic. HT-1080-NT fibrosarcoma viability, CellTiter-Glo ATP luminescence, 48 h;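 also: NT is the 2HG producing partner of a matched IDH1 knockdown line; potency is read from the fitted curve at half-maximal effect; 0% = DMSO-treated cells and -100% = media-only wells without cells; nearly all actives have a fitted effect of over 55% in size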
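HT-1080-NT fibrosarcoma cells (2HG-overproducing), 750 cells/well in RPMI with 5% FBS, dosed after 2 h and incubated 48 h at 37C. CellTiter-Glo luminescence normalized to DMSO and no-cell wells; concentration-response curves fitted and classed.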
IL-1B inflam inh: blocks inflammasome-driven IL-1 beta release; activity change, % at 57.5 µM; THP-1 LPS/ATP IL-1B secretion, AlphaLISA, 16 h; stronger effect = lower value; actives 4.7% (n = 360,000); in the data active = activity change below about -50%; inconclusive = mostly about -30% to -49%
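THP-1 cells pretreated 1 hr with compounds (up to 57.5 uM final), then stimulated with LPS (250 ng/mL final) plus ATP (1.25 mM final); secreted IL-1B measured by AlphaLISA after 16 hr, decreased signal indicating inhibition.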
* = called active by the depositor; ? = inconclusive; nt = not tested or not shown; [ ] = another dose, or the depositor's remark. Unless noted, calls follow the shape of the dose curve; as a rule, active = well fitted curve in the direction sought with a large enough effect; inconclusive = small, poorly fitted or top-dose-only effect, or another doubt; inactive = no such curve, though single readings can be large; an effect the other way counts as inactive or inconclusive. Unless noted, % is scaled to controls: 0 for no effect and ±100 for the full control effect.

SMILES | HT1080 IDH1KD tx | TDP1 cell noCPT | TDP1 cell CPT | HT1080-NT tox | IL-1B inflam inh
CC1CCN(S(=O)(=O)c2ccc(NC(=O)CCNC(=O)c3ccc(Cl)cc3)cc2)CC1 | 4% | ? | -3% | 3% | 1
O=C(COc1ccc(Cl)cc1)NCc1n[nH]c(=O)c2ccccc12 | -1% | -12% | -17% | 4% | -2
Cc1ccc(Cc2cnc(N3C(=N)SC(c4ccccc4)C3=O)s2)cc1 (configuration not stated) | -17% | 16µM* | 16µM* | -6% | 0
Cc1ccc(S(=O)(=O)c2cn(CC(=O)Nc3ccc(F)cc3)c3cc4c(cc3c2=O)OCO4)cc1 | nt | -17% | -2% | nt | nt
CCc1ccccc1NC(=O)CSc1nc2c(oc3ccccc32)c(=O)n1-c1ccccc1F | nt | 18µM* | ? | nt | nt
CCCNC(=O)C1(C)CCCN(C(=O)COCc2ccccc2)C1 (configuration not stated) | 15% | 15% | 5% | 23% | 0
COc1cccc(CNc2nc3cc(-c4cccc(C(=O)NCCO)c4)sc3c(=O)n2C)c1 | -16% | ? | ? | -12% | -2
O=CNn1cnc2c(oc3nc(-c4ccccc4)cc(-c4ccco4)c32)c1=O | -2% | ? | -2% | 3% | ?
CCOC(=O)c1cc(CC)sc1N1C(=O)CC(Sc2ccccc2C(=O)O)C1=O (configuration not stated) | -3% | 4.1µM* | 2.9µM* | -5% | 27
CC12CN(C(=S)Nc3ccccc3)CC(C)(CN(C(=S)Nc3ccccc3)C1)C2=O | -3% | -29% | 1% | -7% | 0
CC(CC(=O)N1CCN(S(=O)(=O)c2ccc(Cl)cc2)CC1)n1cncn1 (configuration not stated) | 15% | 4% | 2% | 12% | 1
Cc1cc(C(=O)CSc2nc3ccccc3o2)c(C)n1CC1CCCO1 (configuration not stated) | -10% | 18µM* | 9.2µM* | -1% | 6
CCCC(O)(CCN1CCOCC1)c1ccc(Br)cc1 (configuration not stated) | -6% | ? | ? | 0% | 25
S=C(NCc1cccnc1)Nc1ccc(Cl)c(Cl)c1 | ? | ? | -19% | ? | -58*
COc1cccc(-c2nnc(SC(C(=O)c3c[nH]c4ccccc34)c3ccccc3)n2C)c1 (configuration not stated) | ? | ? | 23µM* | -24% | -27
CC1(c2ccc(OC(F)F)cc2)NC(=O)N(CC(=O)Nc2cccc(F)c2)C1=O (configuration not stated) | ? | ? | ? | ? | 32
COc1cccc(NS(=O)(=O)c2ccc(-n3cccn3)cc2)c1 | -18% | 5.8µM* | ? | 11% | -16
O=C(CCn1ccnc1)Nc1ccc2ccccc2c1 | 0% | 4% | ? | 2% | 3
Cn1c(=O)[nH]c(=O)c2c1nc(Br)n2CCOc1ccccc1 | -8% | 16µM* | 10µM* | -8% | 25
C(=C\c1ccccc1)/CN1CCN(C(c2cccs2)c2nnnn2Cc2ccccc2)CC1 (configuration not stated) | ? | 21µM* | ? | ? | -3
CC1=C(C(=O)N(C(C)C)C(C)C)CC(CC(=O)NC2CCCCC2)C(=O)N1Cc1ccc(F)cc1 (configuration not stated) | 17% | ? | ? | 13% | -18
Cn1c(NCc2ccccc2Cl)nc2ccccc21 | -2% | ? | -21% | -3% | ?
O=C(Cc1ccsc1)NNC(=O)c1cccc(Cl)c1 | 10% | 24% | 2% | 0% | -1
O=C(COC(=O)C1Cc2ccccc2CN1C(=O)c1ccccc1)Nc1ccc(SC(F)F)cc1 (configuration not stated) | -13% | ? | ? | -7% | 13
COC(=O)C1CCN(S(=O)(=O)Cc2ccccc2)CC1 | 10% | -25% | -12% | 15% | 0
SMILES | HT1080 IDH1KD tx | TDP1 cell noCPT | TDP1 cell CPT | HT1080-NT tox | IL-1B inflam inh
CCc1ccc(-c2cc(C)no2)cc1S(=O)(=O)N1CCN(c2ccccc2)CC1 | ? | ? | 16µM* | ? | 0
COc1ccc(OCCN(C)C(=O)c2cccc(S(=O)(=O)N(C)c3ccccc3)c2)cc1 | -11% | 18µM* | 12µM* | 0% | ?
OCC[C@H]1C[C@@H](O)[C@H](O)[C@@]2(OCc3ccccc32)O1 | 2% | 2% | -1% | -2% | 0
O=C1NC[C@H](CCCCN2C[C@H](Cc3ccccc3)N(CC3CCCCC3)C(=O)C2=O)N(CC2CCCCC2)C1=O | ? | 29µM* | ? | 13% | -77*
O=C1OCC/C1=C\c1ccc2c(c1)OCO2 | 5% | -25% | 9% | -1% | -8
COc1cc(CNC(=O)Nc2nc(C(N)c3ccccc3)cs2)cc(OC)c1OC (configuration not stated) | -16% | -20% | 4% | -20% | -21
COc1ccc(CNc2ncnc3cc(Cl)ccc23)cc1 | -28% | 13µM* | 15µM* | -26% | 56
Cc1c(/C=C/C(=O)c2ccc(O)cc2)cnn1C | 21% | ? | -16% | 12% | 9
Cc1nc2cccnc2n1-c1cccc(C(=O)N2CCN(c3ccc(Cl)cc3)CC2)c1 | nt | 2.6µM* | 5.8µM* | nt | nt
CCC1Nc2ncnc(N3CCCCC3)c2N(Cc2ccc(Cl)cc2)C1=O (configuration not stated) | -8% | ? | ? | -15% | -6
S=C(NCc1ccccc1Cl)Nc1ccccc1Cl | 7% | 0% | 2% | 7% | 0
CCOC(=O)/C=C/C(=O)OCC(=O)Nc1cccc(Br)c1 | -4% | ? | -19% | 0% | -62*
Nc1c(OS(=O)(=O)c2ccccc2)cccc1OS(=O)(=O)c1ccccc1 | -1% | ? | -22% | -12% | ?
CCc1noc(C)c1C(=O)Nc1cc(Cl)ccc1N1CCCC1 | 5% | 18µM* | ? | 6% | 7
CCOC(=O)C(Cc1ccc(NC(=O)/C(=C/c2ccccc2)NC(=O)c2ccccc2)cc1)N1C(=O)c2ccccc2C1=O (configuration not stated) | 0% | 5.8µM* | 5.2µM* | -22% | 26
CC(C)CCC(C(=O)NC(C)c1ccccc1)C(=O)NC(C)c1ccccc1 (configuration not stated) | 13% | -5% | 1% | 8% | 24
Cc1cccc(-c2nc3c4ccccc4nc(N4CCN(c5ccc(F)cc5)CC4)n3n2)c1 | nt | 6% | 6% | nt | nt
